The target of one test is Albumin (Bos taurus) (UniProt P02769). In words: bovine serum albumin binders on microarray, profiling panel, artefact control for SMM control protein annotation, biochemical, small-molecule microarray, Alexa647 label, 635/667 nm fluorescence (AID 1118).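 Also: score merges 667 nm emission intensity and signal-to-noise per printed compound spot.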 Conditions: BSA-A647 binding, fluorescence 635 nm, higher = more signal.
Test [1] can be described thus: small-molecule microarray binders of probe aXIP, primary screen, biochemical, NeuroSMM set, 635/667 nm fluorescence (AID 1119).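 Also: probe is the protein aXip251-270 applied at 1 µg/mL to compound-printed slides; binding of probe to printed compounds measured as 667 nm fluorescence plus signal to noise.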 Conditions: higher = more signal, called active from +8 up or from −8 down.
Test [2] is described as follows: small-molecule binders of probe aNOTCH3, primary screen, biochemical, small-molecule microarray, 635/667 nm fluorescence (AID 1120).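 Also: probe is a biotin-tagged antibody raised against NOTCH3 rather than NOTCH3 protein; score merges spot fluorescence near 667 nm with spot signal to noise.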 Conditions: higher = more signal.
A short description of test [3]: small-molecule binders of probe aNOTCH2, primary screen, biochemical, small-molecule microarray, 635/667 nm fluorescence (AID 1121).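 Also: score merges feature fluorescence read at 667 nm with its signal to noise.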 Conditions: higher = more signal.
In test [4] the target is Carbonic anhydrase 2 (Homo sapiens) (UniProt P00918). In words: CAII small-molecule binders, profiling panel, biochemical, small-molecule microarray, Alexa647-labelled CAII (AID 1122). Conditions: CAII-A647 binding fluorescence, higher = more signal.
Test [5] can be described thus: COS7 lysate on small-molecule microarray, probe aHis, 635 nm (AID 1123).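 Also: z-score combines 667nm fluorescence intensity with signal-to-noise per printed compound spot.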 Conditions: COS7 cell lysate, fluorescence, higher = more signal.
Test [6] can be described thus: compound binding in COS7 lysate, probe aLAP1, primary screen, cell lysate, small-molecule microarray (AID 1124).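 Also: lysate comes from COS7 cells expressing LAP1 and is applied at 0.3 µg/mL; score merges spot fluorescence near 667 nm with signal-to-noise over triplicate slides.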 The settings on record: probe aLAP1, fluorescence, higher = more signal.
Another test has as its system Sam68 (KHDRBS1). In words: Sam68 small-molecule binders, primary screen, biochemical, small-molecule microarray, 635 nm fluorescence (AID 1125).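 Also: score merges 667 nm channel intensity with signal to noise over triplicate slides.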 Conditions: small-molecule microarray binding, higher = more signal.
Test [7] relates to Chordin-like protein 2 (CHRDL2). In words: CHRDL2 small-molecule binders, primary screen, biochemical, small-molecule microarray, 635 nm fluorescence (AID 1126).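 Also: printed compound slides probed with Chrdl2 protein at 4 µg/mL for 1 h at 4 C; score merges 667 nm emission intensity with signal to noise over three replicate slides.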 Conditions: small-molecule microarray binding, fluorescence 635 nm; higher = more signal.
Test [8] has as its target Concanavalin-A (Canavalia ensiformis) (UniProt P02866). The test is described as follows: ConA small-molecule binders, primary screen, artefact control for SMM control protein annotation, biochemical, small-molecule microarray, Alexa647 label, 635 nm (AID 1127).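 Also: z combines 667 nm emission intensity with signal-to-noise across three replicate slides.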 The settings on record: ConA-A647 binding fluorescence, higher = more signal.
Test [9] is described as follows: anti-His antibody binders, primary screen, artefact control for SMM control protein annotation, biochemical, small-molecule microarray, 635 nm fluorescence (AID 1128).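 Also: score merges feature fluorescence with signal-to-noise for each printed compound spot.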 Conditions: anti-His Alexa647 antibody binding, higher = more signal.
The test system of test [10] is Human papillomavirus type 1a E7 protein (residues 1-88). The test is described as follows: HPV1a E7 small-molecule binders, primary screen, biochemical, small-molecule microarray, residues 1-88, 635 nm (AID 1129). Conditions: small-molecule microarray binding, fluorescence 635 nm; higher = more signal.
The target of test [11] is Focal adhesion kinase 1 (Homo sapiens) (UniProt Q05397). The test is described as follows: small-molecule microarray binders of FAK, primary screen, biochemical, 635/667 nm fluorescence, BSA, DTT (AID 1130).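 Also: composite of spot emission at 667 nm and signal to noise over triplicate slides.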 The settings on record: PTK2 binding, 635 nm fluorescence, higher = more signal.
Sequence of Focal adhesion kinase 1 (Homo sapiens) (Q05397 whole entry, looked up): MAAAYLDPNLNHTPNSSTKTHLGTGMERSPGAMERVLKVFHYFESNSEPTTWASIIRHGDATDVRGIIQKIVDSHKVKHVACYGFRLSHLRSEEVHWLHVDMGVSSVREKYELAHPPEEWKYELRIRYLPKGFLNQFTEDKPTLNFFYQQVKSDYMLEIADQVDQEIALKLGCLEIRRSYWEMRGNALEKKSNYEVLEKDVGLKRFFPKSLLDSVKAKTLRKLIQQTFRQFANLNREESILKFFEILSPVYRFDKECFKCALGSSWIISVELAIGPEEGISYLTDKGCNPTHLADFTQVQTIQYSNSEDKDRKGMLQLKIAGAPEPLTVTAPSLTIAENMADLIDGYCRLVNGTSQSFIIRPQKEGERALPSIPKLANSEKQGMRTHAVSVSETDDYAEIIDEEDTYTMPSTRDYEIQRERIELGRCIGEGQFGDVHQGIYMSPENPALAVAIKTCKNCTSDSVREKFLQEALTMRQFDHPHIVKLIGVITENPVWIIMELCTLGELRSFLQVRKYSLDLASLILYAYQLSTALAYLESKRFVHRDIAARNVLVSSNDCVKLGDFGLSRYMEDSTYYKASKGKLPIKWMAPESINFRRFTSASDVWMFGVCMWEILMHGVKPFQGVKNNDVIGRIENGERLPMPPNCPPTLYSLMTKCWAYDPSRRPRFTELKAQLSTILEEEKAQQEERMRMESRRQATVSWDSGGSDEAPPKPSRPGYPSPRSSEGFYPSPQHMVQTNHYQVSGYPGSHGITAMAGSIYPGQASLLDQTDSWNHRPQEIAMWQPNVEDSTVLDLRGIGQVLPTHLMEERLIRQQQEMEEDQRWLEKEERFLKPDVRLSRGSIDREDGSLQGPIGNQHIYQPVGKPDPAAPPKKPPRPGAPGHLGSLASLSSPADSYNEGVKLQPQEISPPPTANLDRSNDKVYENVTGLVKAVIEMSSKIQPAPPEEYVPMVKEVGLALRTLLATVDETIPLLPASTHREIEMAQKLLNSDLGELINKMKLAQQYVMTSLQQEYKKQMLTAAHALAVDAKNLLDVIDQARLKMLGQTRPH
Test [12] relates to Fibrinogen (Alexa647-labelled). In words: fibrinogen binders on compound microarrays, profiling panel, artefact control for SMM control-protein annotation, biochemical, small-molecule microarray, 635/667 nm fluorescence (AID 1131).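 Also: z-score merges 667 nm fluorescence with per-spot signal-to-noise over triplicate slides.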 Conditions: fibrinogen-A647 binding fluorescence, higher = more signal.
The target in test [13] is Follistatin (Homo sapiens) (UniProt P19883). The test is described as follows: follistatin binders on small-molecule microarrays, primary screen, biochemical, small-molecule microarray, 635/667 nm fluorescence (AID 1132). Conditions: FST binding, 635 nm fluorescence, higher = more signal.
Sequence of Follistatin (Homo sapiens) (P19883 whole entry, looked up): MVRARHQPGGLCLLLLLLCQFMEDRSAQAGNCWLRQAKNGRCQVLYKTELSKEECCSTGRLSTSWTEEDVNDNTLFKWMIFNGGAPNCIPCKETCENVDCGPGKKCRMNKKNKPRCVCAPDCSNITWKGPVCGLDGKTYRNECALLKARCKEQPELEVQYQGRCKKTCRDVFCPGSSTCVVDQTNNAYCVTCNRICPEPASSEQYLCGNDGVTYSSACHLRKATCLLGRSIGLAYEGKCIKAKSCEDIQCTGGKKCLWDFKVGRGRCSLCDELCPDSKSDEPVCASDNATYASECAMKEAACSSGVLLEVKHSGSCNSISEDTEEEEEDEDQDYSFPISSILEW
The target of test [14] is Fibroblast growth factor 2 (Homo sapiens) (UniProt P09038). In words: FGF2 binders on small-molecule microarrays, primary screen, biochemical, small-molecule microarray, 635/667 nm fluorescence (AID 1133). The settings on record: small-molecule microarray binding, FGF2, fluorescence 635/667; higher = more signal.
Sequence of Fibroblast growth factor 2 (Homo sapiens) (P09038 whole entry, looked up): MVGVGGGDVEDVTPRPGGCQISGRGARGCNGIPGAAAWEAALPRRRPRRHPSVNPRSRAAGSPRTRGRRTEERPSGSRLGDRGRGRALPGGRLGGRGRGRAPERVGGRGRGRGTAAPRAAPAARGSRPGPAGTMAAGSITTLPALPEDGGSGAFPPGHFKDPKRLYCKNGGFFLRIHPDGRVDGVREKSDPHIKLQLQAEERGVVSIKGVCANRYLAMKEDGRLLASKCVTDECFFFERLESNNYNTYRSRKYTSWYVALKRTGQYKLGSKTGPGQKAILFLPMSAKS
A short description of test [15]: mitochondrial membrane potential change in A549 cells, profiling panel, cell-based, JC-1 fluorescence, basal, 24 h, 100 nL (AID 1138).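 Also: A549 lung adenocarcinoma cells under basal conditions with no added stimulus; test concentration not given here.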 Conditions: higher = more signal.
The test system of another test is Lefty1. In words: Lefty1 binders on small-molecule microarrays, primary screen, biochemical, small-molecule microarray, 635/667 nm fluorescence (AID 1139). The settings on record: small-molecule microarray binding, fluorescence 635/667; higher = more signal.
Test [16] relates to wheat germ agglutinin (Triticum aestivum), Alexa647-labelled. In words: wheat germ agglutinin binders on compound microarrays, profiling panel, artefact control for SMM control-protein annotation, biochemical, small-molecule microarray, 635/667 nm fluorescence (AID 1140).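 Also: score merges 667 nm feature emission with signal to noise over triplicate slides.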 The settings on record: WGA-A647 binding, 635 nm fluorescence, higher = more signal.
Test [17] deals with Luciferin 4-monooxygenase (Photinus pyralis) (UniProt P08659). In words: firefly luciferase enzyme inhibitors, primary screen, biochemical, luminescence, purified enzyme, 2006 set (AID 1141).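 Also: cell-free assay with purified firefly luciferase at 100 ng per well in PBS; test concentration not given here.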 The settings on record: SteadyGlo luminescence, 30 min, higher = more signal, called active from +8 up or from −8 down.
Sequence of Luciferin 4-monooxygenase (Photinus pyralis) (P08659 whole entry, looked up): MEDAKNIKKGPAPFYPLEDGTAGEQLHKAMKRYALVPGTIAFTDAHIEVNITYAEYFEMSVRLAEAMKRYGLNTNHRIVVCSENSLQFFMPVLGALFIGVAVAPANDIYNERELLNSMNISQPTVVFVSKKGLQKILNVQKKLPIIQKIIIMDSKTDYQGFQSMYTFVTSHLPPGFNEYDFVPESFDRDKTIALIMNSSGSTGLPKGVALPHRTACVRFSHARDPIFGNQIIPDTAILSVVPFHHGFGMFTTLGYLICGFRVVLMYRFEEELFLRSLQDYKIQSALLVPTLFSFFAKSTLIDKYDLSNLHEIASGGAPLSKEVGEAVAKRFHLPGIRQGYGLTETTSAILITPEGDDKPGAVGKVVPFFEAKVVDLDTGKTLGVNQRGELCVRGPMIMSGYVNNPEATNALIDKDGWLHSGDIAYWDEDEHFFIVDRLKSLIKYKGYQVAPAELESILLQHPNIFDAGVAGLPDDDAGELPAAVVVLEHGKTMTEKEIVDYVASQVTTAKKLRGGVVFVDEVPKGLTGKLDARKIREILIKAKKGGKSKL

Results on 6 molecules are retold here after PubChem BioAssay.

Molecules are shown by their SMILES. Active and inactive are the calls of the source.

Sequence of Albumin (Bos taurus) (P02769 whole entry, looked up): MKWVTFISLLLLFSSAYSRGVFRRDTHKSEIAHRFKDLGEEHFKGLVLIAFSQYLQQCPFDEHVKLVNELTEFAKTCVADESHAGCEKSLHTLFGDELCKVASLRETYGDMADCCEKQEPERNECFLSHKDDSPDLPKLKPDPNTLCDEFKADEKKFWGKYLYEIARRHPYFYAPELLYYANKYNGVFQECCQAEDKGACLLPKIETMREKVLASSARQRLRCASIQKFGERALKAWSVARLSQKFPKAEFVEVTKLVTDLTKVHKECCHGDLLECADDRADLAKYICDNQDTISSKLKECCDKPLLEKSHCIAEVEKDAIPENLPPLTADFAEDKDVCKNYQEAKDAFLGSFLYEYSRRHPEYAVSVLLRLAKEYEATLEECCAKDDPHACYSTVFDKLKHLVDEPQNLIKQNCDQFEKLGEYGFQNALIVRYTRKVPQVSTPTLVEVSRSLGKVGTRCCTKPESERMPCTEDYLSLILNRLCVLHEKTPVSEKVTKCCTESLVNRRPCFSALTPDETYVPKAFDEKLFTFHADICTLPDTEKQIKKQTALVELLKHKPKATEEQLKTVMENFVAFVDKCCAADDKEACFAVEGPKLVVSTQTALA
Sequence of Concanavalin-A (Canavalia ensiformis) (P02866 whole entry, looked up): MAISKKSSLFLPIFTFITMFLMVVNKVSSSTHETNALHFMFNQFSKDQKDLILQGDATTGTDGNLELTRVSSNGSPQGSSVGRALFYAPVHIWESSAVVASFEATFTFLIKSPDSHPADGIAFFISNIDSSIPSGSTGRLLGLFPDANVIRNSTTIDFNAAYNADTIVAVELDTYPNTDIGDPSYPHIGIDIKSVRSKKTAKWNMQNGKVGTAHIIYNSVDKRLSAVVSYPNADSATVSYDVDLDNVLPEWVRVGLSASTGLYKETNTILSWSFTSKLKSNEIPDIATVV

`CCS[C@H]1[C@@H](C(=O)O)[C@H](c2ccc(C)cc2)N(S(=O)(=O)c2ccc(C)cc2)[C@@H]1CC`: the composite z-score with Albumin (Bos taurus) was 0.804; in test [2], 0.372; in test [3], 0.0431; in test [4], 0.519; in test [5], 1.77; in test [6], 0.5. Moreover, the composite z-score with Sam68 (KHDRBS1) is 1.32; in test [7], -0.467; in test [8], 0.615; in test [9] it was 1.12; in test [10] it was 1.24; in test [11], 0.353. Also, the composite z-score in test [12] was 0.715; in test [13], 0.714; in test [14], -0.0028; in the test with Lefty1, -0.0097; in test [16], 0.652. In test [1], the composite Z-score is -0.0164 (inactive). Moreover, the z-score is -0.223 in test [15] and 1.16 (inactive) in test [17].

In the case of `C=CCC(OC(C)=O)[C@@H]1[C@@H](N(Cc2ccc(-c3ccccc3)cc2)C(=O)c2ccc(-c3ccccc3)cc2)c2cc(OCCCO)ccc2N1C(=O)Cc1ccc2ccccc2c1` (stereo not given in full), the composite z-score is 0.108 with Albumin (Bos taurus); -0.0057 in [2]; -0.213 in test [3]; 0.002 in test [4]; 0.522 in [5]; -0.0155 in test [6]. Also, the composite z-score with Sam68 (KHDRBS1) was 0.621; in [7], 0.156; in test [8], -0.288; in test [9], 1.13; in test [10] it was -0.0959; in test [11] it was -0.0802. The composite z-score in test [12] is 0.51; in [13], 0.456; in test [14] it was -0.275; in the test with Lefty1 it was 0.211; in test [16], 0.0685. In addition, the composite Z-score in test [1] was -0.316 (inactive). Besides, the z-score was 0.857 in test [15] and -0.785 (inactive) in test [17].

For `CN(C)CCCCCCNC(=O)[C@H]1C[C@H]2C(=O)N[C@@H](CCCCN)C(=O)N2[C@H]1c1cccc(OCCO)c1`, the composite z-score in the test with Albumin (Bos taurus) was 0.733; in test [2], 1.95; in [3] it was 0.986; in test [4] it was 0.773; in test [5], 4.1; in test [6], 0.952. The composite z-score with Sam68 (KHDRBS1) came to 1.33; in [7], 1.46; in [8] it was 1.25; in [9] it was 3.31; in test [10], 1.35; in test [11] it was 3.91. In addition, the composite z-score in test [12] was 0.977; in test [13] it was 1.54; in test [14], 0.844; with Lefty1, 1.41; in test [16] it was 1.64. Moreover, the composite Z-score in [1] was 5.67 (inactive). Also, the z-score in test [15] is 0.332; in [17] it was -0.485 (inactive).

As for `O=C(NCCO)C1=C[C@H](Oc2ccccc2I)[C@@H](O)[C@H](N(Cc2ccco2)C(=O)Cc2ccccc2)C1`, the composite z-score was -0.884 with Albumin (Bos taurus); -0.0014 in [2]; -0.0956 in test [3]; -0.17 in test [4]; -0.604 in test [5]; -0.0107 in [6]. Also, the composite z-score was -0.24 with Sam68 (KHDRBS1); 0.607 in test [7]; -0.981 in [8]; -0.169 in test [9]; 0.234 in [10]; -0.27 in test [11]. The composite z-score is -0.175 in test [12]; 0.863 in [13]; 0.58 in [14]; 0.624 in the test on Lefty1; -0.109 in test [16]. The composite Z-score in [1] is 0.524 (inactive). Also, the z-score was -1.18 in test [15] and 0.341 (inactive) in test [17].

For the molecule `COc1cc2c(cc1OC)CN(C(=O)[C@@H]1[C@H]3C(=O)O[C@H](c4ccccc4)[C@H](c4ccccc4)N3[C@H](c3ccc(O)cc3)[C@@]13C(=O)Nc1ccccc13)CC2`, the composite z-score with Albumin (Bos taurus) is 0.551; in test [2] it was -0.0647; in test [3] it was -0.117; in test [4] it was 0.622; in test [5], 1.74; in [6] it was 0.169. The composite z-score came to 0.751 with Sam68 (KHDRBS1); 0.257 in test [7]; 1.13 in test [8]; 0.948 in test [9]; 1.21 in test [10]; 0.684 in test [11]. Moreover, the composite z-score was 0.962 in test [12]; 0.421 in test [13]; 0.246 in [14]; 0.259 in the test on Lefty1; 0.965 in test [16]. Besides, the composite Z-score in [1] is 0.799 (inactive). Besides, the z-score in test [15] was -0.379; in [17], 0.81 (inactive).

`CC(C)N1C(=O)c2ccccc2[C@](C)(C(=O)NCCN2CCOCC2)[C@@H]1c1ccc(CO)cc1`: the composite z-score with Albumin (Bos taurus) is 0.406; in test [2] it was -0.0697; in test [3], -0.195; in [4], 0.766; in test [5] it was 2.48; in test [6], 0.385. Further, the composite z-score with Sam68 (KHDRBS1) was 0.359; in [7], -1.12; in test [8] it was -0.0721; in test [9] it was -0.293; in [10] it was -0.0941; in test [11], 0.356. For the same molecule, the composite z-score in test [12] is -0.726; in [13], 0.897; in [14], -0.574; in the test on Lefty1 it was -0.117; in test [16], -0.489. Besides, the composite Z-score in test [1] is -0.523 (inactive). The z-score is -0.662 in test [15] and -0.265 (inactive) in test [17].
